Hits are enriched below; roughly 4.6% of the tested compounds scored in any of these assays.
TIM10 inh = growth inhibitors of isogenic TIM10 control yeast, primary screen, counter-screen for tim10-1 yeast inhibitor project, luminescence, uHTS | S. cerevisiae TIM10 strain growth, BacTiter-Glo luminescence, 24 h | inhibition, % at 10 µM | hit rate 1.4% among 330,000;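 active = inhibition of 40% or more at the single tested concentration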;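 note: wild-type TIM10 isogenic control strain grown at permissive 25 °C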
PfHsp90 yeast 2 = growth inhibition of PfHsp90-expressing yeast, primary screen, antimalarial PfHsp90 inhibitor project, S. cerevisiae, BacTiter-Glo luminescence, single point, set 2 | BacTiter-Glo ATP, 48 h; yeast lacking PDR1 and PDR3 efflux regulators | inhibition, % at 9.4 µM | hit rate 0.32% among 310,000;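 active = every replicate shows inhibition above about 80%, whatever the replicate mean, limit read from the data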;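 note: 0% = DMSO neutral controls and 100% = 20 µM radicicol positive controls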
NALP3 yeast inh = NALP3 inflammasome inhibitors in reconstituted yeast, primary screen, luminescence, uHTS; hit rate 0.39% among 330,000; inhibition, % at 10 µM; Yeast reconstituted NLRP3/ASC/caspase-1, beta-gal luminescence, 24 h;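 active = inhibition of 50% or more; inactive = inhibition below 50%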;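 note: plate controls were induced DMSO wells for no effect and uninduced yeast grown without galactose for full effect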
tim10-1 inh = growth inhibitors of tim10-1 mutant yeast, primary screen, luminescence, uHTS. inhibition, % at 20 µM. AID 463190, 2010. hit rate 2.2% among 330,000. S. cerevisiae tim10-1 ts strain growth, BacTiter-Glo, 24 h;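 active = inhibition of at least 40%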;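 note: mutant grown at 25 °C; 0% = DMSO wells with yeast and 100% = wells holding no yeast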
SKKanGAS inh = S. pyogenes SKKanGAS growth inhibitors in kanamycin, primary screen, streptokinase expression inhibitor project, SKKanGAS strain, BacTiter-Glo luminescence. 6 h. inhibition, % at 7.5 µM. hit rate 1.3% among 300,000. AID 1662, 2009;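 active = mean replicate score, as percent of positive control median, at least 50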;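 note: strain carries kanamycin resistance gene driven by streptokinase promoter and grows in 40 µg/ml kanamycin; loss of luminescence reflects streptokinase promoter inhibition or plain growth inhibition; 0% = median of DMSO wells and 100% = positive control at its reference dose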
tim23-1 inh = growth inhibitors of tim23-1 mutant yeast, primary screen, luminescence, uHTS; S. cerevisiae tim23-1 growth, BacTiter-Glo luminescence, 24 h; inhibition, % at 20 µM; hit rate 1.3% among 330,000;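 active = growth inhibition of the mutant yeast at or above 50%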;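 note: temperature-sensitive mutant grown at 25 °C; plate controls were DMSO-treated mutant yeast for no effect and medium wells lacking yeast for full effect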
tim10-1 confirm = growth inhibitors of tim10-1 mutant yeast, confirmation, single concentration, luminescence, S. cerevisiae | inhibition, % at 20 µM | hit rate 56% among 7,400 | S. cerevisiae tim10-1 ts strain growth, BacTiter-Glo, 24 h | shares compounds with tim10-1 inh;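 active = inhibition of yeast growth at or above a set limit in either of two repeat tests at 20 µM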;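 note: tim10-1 mutant grown at permissive 25 °C to find synthetic lethal compounds; 0% = DMSO yeast wells and 100% = medium wells without yeast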
Numbers without * were called inactive; . = not tested or not shown.

SMILES	TIM10 inh	PfHsp90 yeast 2	NALP3 yeast inh	tim10-1 inh	SKKanGAS inh	tim23-1 inh	tim10-1 confirm
COc1ccccc1NC(=O)Nc1cc(NC(=O)Nc2ccccc2OC)c(C)nc1C	10	-1	-4	7	2	-18	.
O=C(Nc1ccccc1N1CCCCC1)c1ccc(-c2ccc(Cl)cc2)o1	6	-7	-1	28	7	5	.
COc1cc2c(cc1OC)CN(c1ccc([N+](=O)[O-])cc1Cl)CC2	30	8	20	41*	-3	37	50*
CCCOc1ccc(CSCCNC(=S)Nc2ccccc2)cc1	32	3	35	46*	2	41	28
Cc1nn(-c2ccccc2)c2c1C(O)n1c(nc3ccccc31)S2 (configuration not stated)	25	0	14	41*	8	38	-5
O=S(=O)(NCCCSc1ccccc1)c1ccccc1F	5	5	41	42*	-4	48	18
CC(=O)N1CCN(c2ccc(S(=O)(=O)N3CCCCC3)cc2[N+](=O)[O-])CC1	-5	-17	13	14	.	15	.
COCOc1ccc(/C=C/C(=O)c2c(OCOC)cc(OCOC)c(CC=C(C)C)c2O)cc1OCOC	-1	.	1	7	13	-3	.
C/C(=N\NC(=S)NCc1ccccc1)c1ccccc1F	31	-16	-6	46*	16	40	34*
COc1ccc(NC(=S)/N=C(\N)Nc2nc(C)c3ccc(C)cc3n2)cc1	29	.	29	40*	-2	13	26
CC1CCN(c2c([N+](=O)[O-])nn(-c3ccc4c(c3)OCCO4)[n+]2[O-])CC1	22	.	23	44*	2	38	29
COc1ccc(C(=S)N2CCN(S(=O)(=O)c3ccccc3)CC2)cc1	15	-11	4	46*	-5	42	25
COc1cc(C(=O)Nc2cccc(NC(=O)c3cccs3)c2)cc(OC)c1OC	0	-2	2	8	3	22	.
COc1ccc(CC(=O)O/N=C(\N)Cc2cccc3ccccc23)cc1OC	29	-70	-12	58*	-4	34	48*
O=C(CSCC(=O)N1CCN(c2ccccc2)CC1)Nc1nc(-c2ccc(Cl)s2)cs1	7	4	26	7	21	9	.
CCOc1ccc2nc(N/C(N)=N/C(=S)Nc3ccc(C)c(C)c3)nc(C)c2c1	26	-5	21	15	12	30	.
Brc1ccc(/C=N/Nc2ccc3ccccc3n2)cc1	16	2	19	48*	3	35	14
COc1ccc(/C=C/C(=O)N2CCCc3ccccc32)cc1	23	-16	19	47*	-1	37	22
Cc1ccc(-c2nc(N)c3c(-c4ccc(C)cc4)nn(C(C)(C)C)c3n2)cc1	-8	-11	-20	4	-8	-21	.
CC(C)c1ccc(Nc2c([N+](=O)[O-])c(=O)n(C)c3ccccc23)cc1	7	14	30	51*	3	15	52*
COc1ccc(CNC(=O)CN2C(=O)c3ccc([N+](=O)[O-])cc3C2=O)cc1	-2	-12	23	19	1	8	.
Cc1ccnc(SCc2cc(=O)c(OC(=O)c3ccc(Br)o3)co2)n1	37	10	1	46*	-7	38	29*
COc1ccc(OCCC(=O)OCC(=O)NCCc2ccccc2)cc1	5	-8	5	16	-7	8	.
O=C(CN1CCN(S(=O)(=O)c2ccc(Br)cc2)CC1)N/N=C/c1ccc(Br)s1	24	9	15	44*	33	43	36*

Screening results: PubChem BioAssay, several laboratories
